Experimental data from PubChem BioAssay.

Test: probe aEGFR binding to arrayed compounds – biochemical, biotinylated probe, 635/667 nm fluorescence, primary screen (AID 1097);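 note: probe is a biotinylated anti-EGFR antibody binding compounds printed on slides; score combines fluorescence near 667 nm and signal to noise of each spot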
Details: small-molecule microarray, higher = more signal

SMILES	composite z-score
O=C(O)C1=CC[C@H]2C(=O)N(c3ccccc3)C(=O)[C@@H]12	0.186
C=CC[C@H](OC(=O)Nc1ccc(SC)cc1)c1ccc(O)c(F)c1	-0.14
COC(=O)C1(CC(C)C)C=C2C(=C(C)C(=O)C2C)CN1 (centres undefined)	0.449
[N-]=[N+]=NCc1ccccc1C[C@]1(C(=O)N2CCCCC2)COC(c2ccc(OCCCO)cc2)=N1	0.306
C=C[C@H](C)[C@@H](OC(=O)Nc1ccc(SC)cc1)c1ccc(OCCO)cc1	-0.225
COC(=O)Cn1c(C(=O)N(C)C)cc2c1C[C@H]1CN(C(=O)c3ccccc3)[C@@](Cc3ccccc3)(C(=O)OC)[C@@H]21	0.25
O=C1c2ccccc2[C@](Cc2ccccc2I)(C(=O)NCCN2CCOCC2)[C@H](c2ccc(CO)cc2)N1Cc1ccccc1C(F)(F)F	-0.109
Cc1ccc(S[C@]2(C(=O)NCCN3CCOCC3)CC(=O)N(C(C)C)[C@@H]2c2ccc(CO)cc2I)cc1	-0.0234
C=C(CCCC)C(=O)CC[C@H](OC(=O)c1ccccc1-c1ccccc1C(=O)O)c1cccc(OCCO)c1	-0.221
[N-]=[N+]=Nc1ccccc1C[C@@]1(C(=O)NCc2ccccc2)N=C(c2ccc(OCCCO)cc2)O[C@@H]1c1ccccc1	0.1
C=CCNC(=O)[C@@H]1[C@H]2C(=O)O[C@H](c3ccccc3)[C@H](c3ccccc3)N2[C@H](c2ccc(OCCO)cc2)[C@@]12C(=O)Nc1ccc(C#CC3=CCCCC3)cc12	0.0526
CC(C)C[C@@H]1NC(=O)[C@H]2C[C@@H](C(=O)O)[C@@H](c3cccc(OCCO)c3)N2C1=O	0.0588
CC(C)c1ccc(NN2C(C(O)C(C)c3ccccc3)C=CC3C(=O)N(c4ccccc4)C(=O)C32)cc1 (centres undefined)	0.298
Cc1ccc(S(=O)(=O)N2[C@@H](c3ccccc3)C(C(=O)O)=C[C@H]2C(C)(C)C)cc1	0.131
CCOC(=O)C1=CC[C@@H](c2ccccc2)N(S(=O)(=O)c2ccc(C)cc2)[C@@H]1C#N	-0.013
COCCOC(=O)N1C(=O)[C@@]2(c3cc(C#CCC(C(=O)OC)C(=O)OC)ccc31)[C@H](C(=O)N1CCc3cc(OC)c(OC)cc3C1)[C@H]1C(=O)O[C@H](c3ccccc3)[C@H](c3ccccc3)N1[C@@H]2c1ccccc1OCCO	0.0209
CN(C)CCCC[C@@H]1NC(=O)[C@H]2C[C@@H](C(=O)NCCCCCCNC(=O)CS)[C@@H](c3cccc(OCCO)c3)N2C1=O	-0.146
COc1cc2c(cc1O)C(C)N(Cc1sc3ccccc3c1Cl)CC2 (centres undefined)	-0.2
COCCOC(=O)N1C(=O)[C@@]2(c3cc(C#CCC(C(=O)OC)C(=O)OC)ccc31)[C@H](c1ccc(O)cc1)N1[C@H](c3ccccc3)[C@H](c3ccccc3)OC(=O)[C@H]1[C@@H]2C(=O)N1CCc2cc(OC)c(OC)cc2C1	0.0353
CCOC(=O)C1=CCC(c2ccncc2)N(S(=O)(=O)c2ccc(C)cc2)C1 (centres undefined)	0.0642
COC(=O)[C@@]1(Cc2ccc(F)cc2)[C@H]2c3cc(C(=O)N4CCCC4)n(Cc4ccc(C(F)(F)F)nc4)c3C[C@H]2CN1C(=O)c1ccccc1	0.188
CC(C)(C)OC(=O)CC[C@@]1(C(N)=O)N=C(c2ccc(OCCCO)cc2)O[C@@H]1c1ccccc1CN=[N+]=[N-]	0.756
C=CCNC(=O)[C@H]1[C@@H]2C(=O)O[C@@H](c3ccccc3)[C@@H](c3ccccc3)N2[C@@H](c2ccc(OCCO)cc2)[C@]12C(=O)N(C(=O)OCCOC)c1ccc(C#CCC(C(=O)OC)C(=O)OC)cc12	0.315
C=CCOC(=O)[C@H]1[C@@H]2C(=O)O[C@@H](c3ccccc3)[C@@H](c3ccccc3)N2[C@@H](c2ccc(OCCOC(=O)[C@@H]3C[C@@H]4C(=O)N[C@@H](Cc5ccccc5)C(=O)N4[C@@H]3c3ccc(O)cc3)cc2)[C@]12C(=O)Nc1ccc(I)cc12	-0.0119
CCN1C(=O)C2CC(=O)C3C(CN(S(=O)(=O)c4ccc(C)cc4)C3c3ccc(C)cc3)C2C1=O (centres undefined)	-0.0089
C=C(C)C1CN([C@H](CO)c2ccccc2)C(=O)/C1=C\c1ccccc1 (some centres undefined)	-0.167
C=C(COC)C(=O)CC[C@H](OC(C)=O)c1ccc(CO)o1	-0.067
COC(=O)C(CC#Cc1ccc2c(c1)[C@]1(C(=O)N2)[C@H](C(=O)NC[C@H](O)c2ccccc2)[C@H]2C(=O)O[C@H](c3ccccc3)[C@H](c3ccccc3)N2[C@@H]1c1ccc(O)cc1)C(=O)OC	-0.0509
C=C[C@H](OC)[C@@H](O)c1ccc(OC)c(O)c1	-0.258
